Laboratory results from article PMC4552634, “A New Set of Chemical Starting Points with Plasmodium falciparum Transmission-Blocking Potential for Antimalarial Drug Discovery” (PLoS ONE, 2015).
Screen size: about 13,000 compounds; about 3,200 (25%) showed an effect of 50% or more. Some of the results follow.

Tested on: P. falciparum stage V gametocytes
Set-up: BacTiter-Glo ATP luminescence viability of purified stage V gametocytes in 384-well plates, per cent inhibition versus DMSO
Conditions: 48 h, 5 µM; inhibitor

SMILES	% Inhibition [%]
Cc1cccc2nc(-c3cccc(-c4cccc(C(=O)NCCN5CCCC5)c4)c3)[nH]c12 [TCMDC-132323]	21.11
CC(=O)NC1=NC(C)(C)N(OCCCOc2ccc(Cl)c(Cl)c2)C(NC(C)=O)=N1 [TCMDC-131742]	2.376
O=c1cc(NCCCNCc2sc(Br)c(Br)c2Br)[nH]c2ccccc12 [TCMDC-139647]	-5.668
NC(N)=Nc1nc(-c2ccc(NCc3ccc(CNc4cccc(-c5csc(N=C(N)N)n5)c4)cc3)cc2)cs1 [TCMDC-140699]	83.03
CCC1CN2CCc3c([nH]c4ccc(OC)cc34)C2CC1CC1NCCc2cc(OC)c(OC)cc21 (stereo not shown) [TCMDC-142010]	-39.55
O=C(Nc1nc(-c2ccccn2)cs1)c1ccccc1COc1ccccc1 [TCMDC-125336]	64.14
CN(C)S(=O)(=O)n1ncc2c3c(N)nc(N)nc3ccc21 [TCMDC-131933]	29.56
CNC(=O)CSc1nnc(-c2ccc(C)cc2)c(-c2ccc(C)cc2)n1 [TCMDC-123901]	5.321
O=C(Nc1ccc(F)cc1)c1nc2ccccc2nc1Cl [TCMDC-124769]	24.46
CCCN(CCC)S(=O)(=O)c1ccc(C(=O)Nc2nc3ccc(-c4cc(=O)[nH]c(Nc5ccccc5Cl)n4)cc3[nH]2)cc1 [TCMDC-135852]	-12.1
CN(Cc1cccc(F)c1)C1CCCN(c2cc(NC(=O)c3ccccc3)ccn2)C1 (stereo not drawn) [TCMDC-135013]	1.109
COc1ccc2ncc(F)c(CCN3CCC(CNC(=O)C(=O)c4c[nH]c5ccccc45)CC3)c2n1 [TCMDC-135874]	3.215
CN(C)c1ccc(CN2CCC(CNC(=O)c3cc(-c4cccc(F)c4)cs3)C2)cc1 (stereo not shown) [TCMDC-134454]	71.45
Cc1[nH]c(C)c([N+](=O)[O-])c(=O)c1-c1ccc(Oc2ccc(OC(F)(F)F)cc2)cc1 [TCMDC-135555]	-1.899
NC1CCN(c2nc(NCCCc3ccc(O)cc3)nc(NCc3ccccc3-c3ccccc3)n2)CC1 [TCMDC-133390]	36.08
O=C(O)c1ccc(-c2cnc3ccc(NC4CCC(O)CC4)nn23)cc1 (stereo not shown) [TCMDC-136692]	8.489
CC[C@H](NC(=O)c1c(CC2CCN(CC(C)=O)CC2)c(-c2ccccc2)nc2ccccc12)c1ccccc1 [TCMDC-141946]	44.22
COCCn1c(C)cc(C(=O)CN2C(=O)NC(C)(c3ccc(C(C)(C)C)cc3)C2=O)c1C (stereo not drawn) [TCMDC-125434]	51.6
O=C(N[C@H]1CCCC[C@H]1C(=O)O)c1ccccc1 [TCMDC-124293]	-3.601
O=C(Nc1ccccc1Cl)c1cc2ccccc2cc1O [TCMDC-123494]	9.579
N=C1SC(=Cc2cn[nH]c2-c2ccc(F)cc2)C(=O)N1c1nccs1 [TCMDC-123515]	2.084
COc1ccc(S(=O)(=O)NCCCC2CCN(CCCCCNC(=O)C=Cc3ccc(Cl)c(Cl)c3)CC2)cc1 [TCMDC-139587]	105.9
O=C(Nc1ccc(CN2CCN(S(=O)(=O)c3ccc(Cl)s3)CC2)cc1)c1cccs1 [TCMDC-136320]	18.17

SMILES	% Inhibition [%]
Cc1cc(N(C)C)nc(Nc2ccc(NC(=O)c3cccc(F)c3)cc2)n1 [TCMDC-124724]	10.45
COc1ccc(CN(C)CCCCc2ccc(NC(=O)COc3cccc4sc5ccccc5c(=O)c34)cc2)cc1OC [TCMDC-131960]	103.7
N#CCCN1CCN(Cc2cccc(-c3ccc(-c4nc5ccccc5[nH]4)s3)c2)CC1.O=C(O)C(F)(F)F [TCMDC-133871]	-9.564
O=C(Nc1cccc(-c2ccc(-c3nc4cc(F)ccc4[nH]3)s2)c1)c1cccnc1 [TCMDC-136931]	-7.86
Nc1nc(-c2ccccn2)nc(-n2nc(-c3cccc(C(F)(F)F)c3)cc2N)n1 [TCMDC-134026]	76.36
CN1CCN(CCc2ccc3nc(-c4csc(Cc5cc(Cl)ccc5OCc5ccccc5)n4)[nH]c3c2)CC1 [TCMDC-132171]	95.37
CC(C)(C)c1ccc(-c2csc(NC(=O)CC(c3ccccc3)c3ccccc3)n2)cc1 [TCMDC-124604]	-3.611
O=C1c2ccccc2C(=O)N1CCOc1c(Br)cc(Br)cc1CNCCCNc1cc(=O)c2ccccc2[nH]1 [TCMDC-140115]	-3.219
CC1CCCN(Cc2cc(Cl)cc(Cl)c2O)C1 (stereo not shown) [TCMDC-125392]	14.71
COc1ccccc1-c1cccc(-c2cccc(NC(=O)c3ccc([N+](=O)[O-])o3)c2)n1 [TCMDC-124800]	105.3
CCCCC#Cc1cnc2nc(N)[nH]c(=O)c2n1 [TCMDC-137943]	7.746
O=C(Nc1ccc(Cl)cc1)OCCn1nnnc1C(c1ccc(Cl)cc1)N1CCOCC1 (stereo not drawn) [TCMDC-124138]	-11.24
COc1ccc(OC)c(CNCC(O)c2cc(C(F)(F)F)cc(C(F)(F)F)c2)c1 (stereo not drawn) [TCMDC-140306]	38.32
CO/C(=C\C=C/c1cc2cc(Cl)c(Cl)cc2[nH]1)C(=O)NC1CC(C)(C)N(C)C(C)(C)C1 [TCMDC-139106]	-40.37
COc1ccc2ncc(Cl)c(CCN3CCC(NCc4ccc5c(n4)NC(=O)CO5)CC3)c2c1 [TCMDC-141808]	-9.673
NC1CCN(Cc2cccc(-c3ccc(-c4nc5ccccc5[nH]4)cc3)c2)C1 (stereo not shown) [TCMDC-133846]	28.29
O=C(NC1CCN(Cc2ccccc2)CC1)c1ccc(-c2nc3cc(Cl)c(F)cc3[nH]2)cc1 [TCMDC-140093]	-50.28
COC(=O)CNC(c1ccccc1)c1cc(Br)ccc1NC(=O)c1ccccc1Br (stereo not drawn) [TCMDC-124194]	56.77
O=C(Nc1ccc(-c2csc(-c3nc4ccccc4[nH]3)c2)cc1)Nc1ccc(F)c(F)c1F [TCMDC-133221]	23.86
COc1ccccc1C1CC(c2ccccc2)=NN1C(=O)c1ccccc1 (stereo not drawn) [TCMDC-123702]	28.29
COc1ccc2nccc([C@@H](O)CN3CCC(NCc4cc5oc(=O)[nH]c5cc4Cl)CC3)c2c1 [TCMDC-141121]	-3.584
CC(=O)Nc1ccc(C(=O)Nc2ccc(-c3cccc(-c4nc5ccccc5[nH]4)c3)cc2)cn1 [TCMDC-136819]	-15.84
Nc1nccc2ccc(-c3ccc(Oc4ccccc4)cc3)cc12 [TCMDC-133432]	19.11
